Source: PubChem BioAssay AID1508600 (Functional Genomics Laboratory (NCATS/FGL), 2020)
Among all 53,000 sequences or so, about 3,700 (7%) were called active. The full list was thinned out, with actives kept by preference. Values without a mark were called inactive.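 How the source made its calls: active means gene knockdowns whose robust z-score for IL-1 alpha signal is at least 2 or at most -2, so actives lie on both sides; inactive means the rest.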

Experiment: Components of the Cytosolic LPS Sensing Pathway: Gene Identification via Genome-wide siRNA Screen;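 further: robust z of the log signal after scaling to non-targeting control siRNA wells of the plate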
Conditions: RAW264.7 macrophages, IL-1a HTRF, actives lie on both sides, screened at 100 nM (by protocol), cells primed 5 h with Pam3CSK4 first
Procedure, shortened: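 Supernatant IL-1a by HTRF from RAW264.7 cells primed with Pam3CSK4 (5 hours) and transfected with LipidA (24 hour) after 48h siRNA knockdown at 100 nM; cell viability checked with CellTiter-Glo.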

Row | Sequence | z-score
1 | CGGCUUCUCUCUUUACACATT against Fosb | 2.51 (active)
2 | CCCAACAUAUUUUUUAGCATT against Hmgcll1 | -0.506
3 | GGAAAUUCUGGCAUAAAUUTT against Cd86 | -0.732
4 | GGAUCUGAAGGUGAUGUCATT against H2-Q10 | -2.72 (active)
5 | GGAAAGUGUUCUCUACAUGTT against Olfr1093 | 0.878
6 | GGCUAUGCUUCUUUCCUUUTT against Cfhr1 | 0.846
7 | CCUUGUUACUAUACUACACTT against Ppp1r2 | 2.59 (active)
8 | GCUUCAGCCAUUUCACCUUTT against Rnaseh2c | 0.108
9 | GGAAGAAACUGAGAAACUGTT against Fam205c | 0.48
10 | GGCUACCAUAGGUUUUAAUTT against Serinc4 | 0.946
11 | GCAAACUCGGACUUUCAAATT against Lamtor3 | 0.443
12 | CCGGUAAUGAGUUCAAGUGTT against Arsa | 1.12
13 | GCUGUGACAGAAGCUUUCGTT against Vars2 | -0.201
14 | CCAGAGCUUAUUGAGAUGCTT against Myh4 | -0.475
15 | GGGCACAAUUCAAAACUUATT against Pgm2 | 1.42
16 | CGGUGGAAAUACCAGGAUGTT against Tshb | 0.406
17 | GCCUAACAAUAGUGGAAUUTT against Ms4a13 | 2.76 (active)
18 | GGAAGAGAAUCAAGAGCCATT against Lrrc10 | -2.65 (active)
19 | GGAGGUUACCUUCUACAGCTT against Cxcr2 | 0.694
20 | GCACAACAUCCCAGAUAAATT against Ankrd55 | 0.338
21 | GGUCUUCCAAGGUCAGAAGTT against Cyp2d10 | 1.5
22 | CCAUGCUGAUUGCUCCGACTT against Cass4 | 1.46

Row | Sequence | z-score
23 | CGGUCCAGGAAGAAUGUUUTT against Bckdhb | -0.781
24 | GUUGCCAGAUUUGGAUAUUTT against Abcg5 | 0.664
25 | GGACCAGUUAAAGUCACCATT against Atp4b | -1.81
26 | CCUUGCCAUAAGUGAUUUATT against Npffr2 | 0.876
27 | GUACCUGAAUUGCUACCGATT against Ly6g5c | 0.8
28 | GGAAAUCGAUUCUCAUGAUTT against St6gal2 | 0.00146
29 | CGAGUGUGAGCUACAGCGUTT against Agrn | 2.74 (active)
30 | GGAUGGAGUUCACAUUUUCTT against Utp11 | 0.816
31 | GGAGAUUGUUAUGCAAAAATT against Dnah5 | 0.178
32 | GGCCUUGAGAGGCUAAUACTT against Spata20 | -1.27
33 | GGCAGCCAAGAGAUUGAAUTT against Suclg2 | 1.09
34 | GGACCUUGGGCAGAUUCAATT against Atp10d | 0.54
35 | GGCAGCUUCAGGAACCAAUTT against Krt5 | -2 (active)
36 | GGGCAUGAGAAAUCCACAGTT against Rhox9 | -1.23
37 | GGUACUCUGUGGAUAUCCCTT against Rpl27 | -0.224
38 | GGUCAUCUCAGACCUCCUCTT against Pde6a | -0.275
39 | GGAAGAGGGCAAAAAUGGCTT against Sgms2 | -0.441
40 | CCUUUAUGGGACACUAUUUTT against Alb | 0.588
41 | GCCAGUACGAAGUGAUCUGTT against Ackr4 | 2.8 (active)
42 | CGUGAUGCUGUAAAUAGUUTT against AI606181 | -0.485
43 | GGACAUUUCUAUGUCUUUGTT against Cpt2 | 3.35 (active)
44 | GGCAUGAUGAUAUUUGAAATT against Glrp1 | -0.142

Row | Sequence | z-score
45 | GGCCAAGGAAAUAUCAAUGTT against Alg14 | 2.69 (active)
46 | GGAUGGACCAUCAGCUUCATT against Olfr1152 | -2.25 (active)
47 | GAGAGAGGGAAUUUGCUCCTT against Pcdhb8 | 2.6 (active)
48 | GGAGGCAUACAUGACAAAATT against Cop1 | 0.953
49 | CCGUUUACUUCGUCCAAGUTT against Crlf1 | -0.134
50 | GGCUUCAAACACUUCCUUGTT against Sh2d4b | 0.818
51 | GCAGCUCCCAAUCUCACUUTT against Ankrd34a | 0.171
52 | GGAAUUUGUGGAGAAACUATT against Gabbr1 | -0.232
53 | CGAGACAGUUUCCAUAGCGTT against Spen | -0.271
54 | GGAGACUUCAGUGCCUCUUTT against Slc16a11 | 2.45 (active)
55 | CCCAAUGACAAUAAAGACCTT against Mmp25 | -0.936
56 | GGAAAUGCGUCAAAAGACUTT against H2az1 | 0.04
57 | GGUUCUACCUCAAGAUGUUTT against Srd5a2 | 0.0188
58 | GCUAAAUUCUUUCCUGAAGTT against Rdx | -1
59 | GGAAAUCUGAGUGUGCACUTT against Pcdhgb1 | 1.45
60 | GCCUGACUUUAAUGAAGAATT against Slf2 | -1.77
61 | CGAGUUCAUCAAAAAGGAATT against Kansl1l | 0.708
62 | GGCAAAGUGUCCCUCCGAATT against Skint7 | 2.06 (active)
63 | CGGCUAAGGAAAAAUGUGATT against Nr1h4 | -1.26
64 | CGGAAUAUAGAAUGAAACCTT against Cd200r3 | 0.731
65 | CCGGGUAGUGAGUAAGCUUTT against Neu2 | -3.51 (active)
66 | GGGCAAUUAGUAAAGGCUATT against Eif2s3x | 2.02 (active)

Row | Sequence | z-score
67 | GCCUACAUAACCUUAAUAUTT against Slc4a10 | 2.2 (active)
68 | GCCGAGUCUCAGCUUGUAATT against Dnajc3 | 0.258
69 | CCUCUCCAGUGUCGACAUUTT against Olfr51 | 0.347
70 | GGCUACUGGAGCAAGUUUATT against Apoc3 | 2.48 (active)
71 | GGACGAACAGUAUUAUACUTT against Lhx5 | 2.11 (active)
72 | UGCCUCAAUCAUAAGUCCCTT against Olfr730 | -0.551
73 | GGCUCUCAAUGAUCAUCAUTT against Aldob | -0.423
74 | CCUAGAAAUGAUUGUUGUUTT against Ncapg2 | 1.98
75 | GUCCUGAAGAAGCUCAAGATT against Cartpt | -0.513
76 | GGCUUUAAUGUGUCAGUACTT against Slc25a5 | -0.228
77 | GGAAAAAGCCUAACUAUGATT against Ccnl1 | -0.7
78 | GCUCUGAACUCAAUAAUAATT against Atg7 | -0.875
79 | GGUUUAGGCAACUAAGUUGTT against Stat5a | 0.426
80 | CGGAAGAAGUUAUUUAGAATT against 1700006J14Rik | 0.87
81 | GGAAUUGUCAGGUCUUGAATT against Tmem174 | -0.311
82 | CCAGAGCCCAAGCCAAGUUTT against Nanos3 | 0.639
83 | GGUAGACACCUUGUUCUUATT against Nap1l3 | 1.03
84 | GGAGAAACUGGCUUUCUCUTT against Zp3 | 0.918
85 | CCUUGCUACUCUGAUAACGTT against Tmeff1 | 0.761
86 | GGUCAUCAAGCAGUGCUAUTT against Ncstn | 4.32 (active)
87 | CCUUCCACAAAUACUCAGGTT against S100a4 | 0.562
88 | CCCAAAUACCUACCAUCUCTT against Slc4a9 | -0.44

Row | Sequence | z-score
89 | GGAGGUUACAAUCCAUGAGTT against Anapc1 | -0.951
90 | GGCUACUCGGCCCUCUGUUTT against 4930404N11Rik | -1.67
91 | GCAUGCGACUCUGUUCUCGTT against Gtf2a2 | -0.228
92 | GGACUUUGUGGACAAAAUUTT against Ift20 | -1.64
93 | GGAACGAACUCAUUAAAACTT against Abhd3 | -0.736
94 | GGCGUAAAAUUCAAACUCATT against Cr2 | 1.02
95 | GCAGUUUCUAAUGAAGGUUTT against Ppp2r5a | 0.416
96 | GGAACAAAUUCUGGAGUUGTT against Zfp287 | 0.791
97 | GGCAGAGAGAUGUUACAAGTT against Ccl8 | 0.408
98 | GGGCAGCAAAGAAUUAACUTT against Ptpmt1 | -0.619
99 | GCUGUUAACUAUCUGGAUATT against Prokr1 | 0.59
100 | GCACUGUCGCAUCAUCAGATT against D230025D16Rik | 1.83
101 | AUGCCUAUACAAUUCUGUGTT against Olfr1167 | 0.0339
102 | GGCCUGAAGACAGACAUGATT against C030016D13Rik | -1.2
103 | GGACACUUUCUCAUAUCAUTT against Abca9 | 2.06 (active)
104 | AACUUUCUCAUUCUUACUGTT against Olfr961 | -1.22
105 | CCUUGGUGGUCUGAAAUAATT against Cyp4a31 | -0.159
106 | GGAAAAGGCCAUGAAUAUATT against Mmel1 | 0.176
107 | CGCUCUUUCAGCACAAGAATT against Zfp422 | -1.57
108 | CCUCUUAAAACAAUACCAATT against Olr1 | 1.37
